Growth data for 14 molecules are collected here from PubChem BioAssay (NCI).

Compounds without any hit were thinned out: in the full panel of roughly 83,000, 20% have a hit.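 Results are percent growth after 48 hours of single-concentration exposure. 100 means growth as in untreated cells, lower positive values show inhibition; negative values down to -100 show cell death.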 Values without a mark were called inactive. Calls of active or inactive are those of the source. The calls were made as follows: active = growth percent below 10; inactive = the rest.

Some test systems named below: SR leukemia; RPMI-8226 leukemia; OVCAR-8 ovarian; OVCAR-5 ovarian; OVCAR-4 ovarian; SK-OV-3 ovarian; IGROV1 ovarian; OVCAR-3 ovarian; HS 578T breast; NCI/ADR-RES ovarian.
Holding throughout (assay): NCI-60 one-dose screen, 48 h (100 = growth as untreated, 0 = no growth, -100 = all killed)
Holding throughout (conditions): 10 µM unless noted

For the molecule `COc1cc2c(c(OC)c1OC)-c1ccc(N)c(=O)cc1[C@@H](NC(C)=O)CC2`, the growth in the assay with SR leukemia was 20%; in the assay with RPMI-8226 leukemia it was 27.2%; in the assay with OVCAR-8 ovarian, 16.6%; in the assay with OVCAR-5 ovarian, 40.5%; in the assay on OVCAR-4 ovarian, 51%; with SK-OV-3 ovarian, 23.9%. The growth in the assay with IGROV1 ovarian was 1.05% (active); with OVCAR-3 ovarian it was -54.2% (active); in the assay with HS 578T breast, 19.6%; with NCI/ADR-RES ovarian, 75.6%.
Regarding `CCN(CC)CCCNc1nccc2ccc(Cl)cc12`, the growth in the assay with SR leukemia was 94.3%; in the assay with RPMI-8226 leukemia it was 101%; with OVCAR-8 ovarian, 94.8%; in the assay on OVCAR-5 ovarian, 92%; in the assay on OVCAR-4 ovarian, 108%; with SK-OV-3 ovarian, 100%. Besides, the growth is 118% in the assay on IGROV1 ovarian, 105% with OVCAR-3 ovarian, 109% in the assay on HS 578T breast and 105% in the assay with NCI/ADR-RES ovarian.
Take `C=C1C(=O)O[C@H]2[C@H]1CC/C(Cn1cc(CNC(=O)Cc3cn(C(=O)c4ccc(Cl)cc4)c4ccc(OC)cc34)nn1)=C\CC[C@@]1(C)O[C@@H]21`: the growth in the assay with SR leukemia was -28% (active); in the assay with RPMI-8226 leukemia it was -40.2% (active); in the assay on OVCAR-8 ovarian it was -64.2% (active); in the assay on OVCAR-5 ovarian it was 58.3%; in the assay on OVCAR-4 ovarian it was 18.8%; in the assay on SK-OV-3 ovarian, 88.9%. The growth was -18.7% (active) in the assay with IGROV1 ovarian, -82.3% (active) in the assay on OVCAR-3 ovarian, 24.7% in the assay with HS 578T breast and 95.9% in the assay with NCI/ADR-RES ovarian.
As for `O=C1c2ccccc2-c2ccccc2C1(Cl)Cl`, the growth is 16.7% with SR leukemia; -10.8% (active) in the assay on RPMI-8226 leukemia; -90.4% (active) in the assay with OVCAR-8 ovarian; -73.7% (active) in the assay with OVCAR-5 ovarian; -98.6% (active) with OVCAR-4 ovarian; 94.5% with SK-OV-3 ovarian. Also, the growth is -98.5% (active) in the assay on IGROV1 ovarian, -87.2% (active) with OVCAR-3 ovarian, -7.35% (active) with HS 578T breast and -44.2% (active) in the assay on NCI/ADR-RES ovarian.
For `COc1cc(Cn2cc3c(c2)-c2oncc2CC3)cc(OC)c1OC`, the growth in the assay on SR leukemia is 11.3%; in the assay with RPMI-8226 leukemia it was 22.8%; in the assay on OVCAR-8 ovarian it was 16.6%; in the assay on OVCAR-5 ovarian it was 41.2%; in the assay on OVCAR-4 ovarian, 48%; with SK-OV-3 ovarian, -5.27% (active). Further, the growth was 1.48% (active) with IGROV1 ovarian, -40.5% (active) in the assay on OVCAR-3 ovarian, 7.08% (active) in the assay on HS 578T breast and -13.9% (active) in the assay on NCI/ADR-RES ovarian.
With `O=S(=O)(CC(O)(c1ccccc1)c1ccccc1)CC(O)(c1ccccc1)c1ccccc1`, the growth with SR leukemia was 118%; in the assay with RPMI-8226 leukemia, 94.7%; with OVCAR-8 ovarian it was 75.8%; in the assay on OVCAR-5 ovarian, 94.9%; in the assay with OVCAR-4 ovarian it was 80.9%; with SK-OV-3 ovarian it was 77%. Also, the growth was 66.5% in the assay with IGROV1 ovarian, 77.1% in the assay on OVCAR-3 ovarian, 65.3% in the assay on HS 578T breast and 86.1% in the assay with NCI/ADR-RES ovarian.
For the molecule `CCC(C)/C(=C\C#N)NCCCN/C(=C/C#N)C(C)CC` (stereo not given), the growth in the assay with SR leukemia was 90.4%; in the assay on RPMI-8226 leukemia, 88.7%; with OVCAR-8 ovarian, 100%; in the assay on OVCAR-5 ovarian it was 102%; in the assay on OVCAR-4 ovarian, 109%; in the assay with SK-OV-3 ovarian it was 105%. The growth with IGROV1 ovarian was 102%; with OVCAR-3 ovarian, 126%; in the assay with HS 578T breast, 101%; with NCI/ADR-RES ovarian it was 105%.
In the case of `CCc1cnc(=S)n(-c2ccccc2)c1`, the growth in the assay with SR leukemia is 99.6%; in the assay with RPMI-8226 leukemia, 119%; in the assay on OVCAR-8 ovarian, 113%; in the assay with OVCAR-5 ovarian it was 97.3%; with OVCAR-4 ovarian, 135%; in the assay with SK-OV-3 ovarian, 105%. In addition, the growth is 105% with IGROV1 ovarian, 98.5% with OVCAR-3 ovarian, 108% in the assay with HS 578T breast and 98.3% in the assay with NCI/ADR-RES ovarian.
In the case of `COc1ccc(/C=C2\Oc3cc(OCCCN4CCCC4)ccc3C2=O)cc1`, the growth with SR leukemia was -28.4% (active); with RPMI-8226 leukemia, 86.9%; with OVCAR-8 ovarian, 95.9%; with OVCAR-5 ovarian, 92.9%; in the assay with OVCAR-4 ovarian, 90.1%; in the assay on SK-OV-3 ovarian it was 106%. Moreover, the growth in the assay with IGROV1 ovarian was 88.4%; with OVCAR-3 ovarian it was 94.3%; in the assay with HS 578T breast, 89.3%; in the assay on NCI/ADR-RES ovarian, 96.2%.
`CCCCCCCCCCCC(=O)NCCC[N+](C)(C)CC(=O)[O-]`: the growth in the assay on SR leukemia is 68.8%; in the assay on RPMI-8226 leukemia it was 93.2%; with OVCAR-8 ovarian, 96.9%; with OVCAR-5 ovarian, 90.2%; in the assay with OVCAR-4 ovarian it was 97.7%; in the assay with SK-OV-3 ovarian it was 103%. Further, the growth is 76.7% in the assay with IGROV1 ovarian, 99.8% in the assay with OVCAR-3 ovarian, 105% in the assay on HS 578T breast and 102% with NCI/ADR-RES ovarian.
Take `CC(=O)OC[C@]12CC[C@H]3[C@@H](C[C@H]4O[C@]45CC=CC(=O)[C@]35C)[C@]1(O)CC[C@@]2(O)[C@@](C)(O)C1CC(C)=C(C)C(=O)O1` (stereo not given in full): the growth was 10.4% in the assay on SR leukemia; -19.6% (active) in the assay with RPMI-8226 leukemia; 7.69% (active) with OVCAR-8 ovarian; -24.1% (active) in the assay with OVCAR-5 ovarian; 19.8% in the assay on OVCAR-4 ovarian; -13.1% (active) in the assay on SK-OV-3 ovarian. Also, the growth in the assay with IGROV1 ovarian is -55.1% (active); with OVCAR-3 ovarian, -23.7% (active); in the assay with HS 578T breast, -1.18% (active); in the assay with NCI/ADR-RES ovarian, 38.9%.
`NNc1cccc(/C=C/c2ccccc2)cc1=O`: the growth with SR leukemia was 31.8%; in the assay with RPMI-8226 leukemia, 29.8%; in the assay on OVCAR-8 ovarian, 57.8%; in the assay on OVCAR-5 ovarian, 82.3%; in the assay on OVCAR-4 ovarian, 45.9%; in the assay with SK-OV-3 ovarian, 76.4%. Moreover, the growth was 33.6% in the assay with IGROV1 ovarian, 54.6% in the assay with OVCAR-3 ovarian, 78.5% in the assay with HS 578T breast and 59.6% in the assay on NCI/ADR-RES ovarian.
In the case of `CC(C)(C)OC(=O)NCCc1ccc(N=C=S)cc1`, the growth in the assay with SR leukemia is 22.5%; in the assay on RPMI-8226 leukemia it was 9.22% (active); with OVCAR-8 ovarian it was 86%; in the assay with OVCAR-5 ovarian it was 82.7%; in the assay on OVCAR-4 ovarian, 76.9%; in the assay with SK-OV-3 ovarian it was 97.1%. The growth in the assay on IGROV1 ovarian is 71.8%; in the assay on OVCAR-3 ovarian, 72.7%; with HS 578T breast, 92.3%; in the assay with NCI/ADR-RES ovarian, 75.6%.
As for `COc1ccc(C2=CC(c3cc(OC)c(OC)c(OC)c3)NC(=O)N2)cc1OC` (stereo not given), the growth is 9.57% (active) in the assay with SR leukemia; 4.8% (active) with RPMI-8226 leukemia; 18.8% in the assay on OVCAR-8 ovarian; 34.6% in the assay with OVCAR-5 ovarian; 18.8% in the assay on OVCAR-4 ovarian; 23.3% in the assay on SK-OV-3 ovarian. Also, the growth was -17.7% (active) with IGROV1 ovarian, -24% (active) in the assay on OVCAR-3 ovarian, 7.62% (active) in the assay on HS 578T breast and 13.7% in the assay with NCI/ADR-RES ovarian.
